# Tg IFNy HTS: T. gondii growth inhibition under IFN-gamma; Toxoplasma gondii growth in IFN-gamma-treated host cells; stronger effect = lower value; activity change, negative = inhibition, % (concentration not given with the values); 3.8% of 69,000 active; AID 1259416; in the data active = activity change below about -70%, passing the limit was not always enough;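 note: host cells are HeLa cells infected with Toxoplasma gondii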
# * hit, by the source's call; i = inactive; ! = a repeat was not active. The sample as a whole holds a higher share of hits than the screen did.
SMILES,Tg IFNy HTS
Cc1ccc(NC(=O)CN2CCC3(CC2)N=C(c2ccc(Cl)cc2)C(=O)N3)cc1C,57.1
COc1ccc(-c2c(N)n[nH]c2C)cc1OC,-13.8
O=S(=O)(CCc1ccccc1)NCCc1csc(-c2cccc(F)c2)n1,-32.4
CC(=O)NCC(=O)NC1CC2(CCN(c3ccccc3)CC2)c2ccccc21 (centres undefined),-9.7
O=C(c1ccccc1C1CCNC1)N1CCc2ncccc2C1 (centres undefined),4.0
CN(C)c1ccc(C(=O)c2ccccc2)cc1,12.9
CCn1c(SCc2nc(-c3cccc(Cl)c3)oc2C)nc2c(=O)[nH]cnc21,164.6
Cc1ccc(C(=O)N2CCn3nnc(COCc4cccnc4)c3C2)cc1F,4.8
Cn1cccc1CNCCN1CCOCC1,-12.8
COc1ccc(CCNC(=O)Cc2ccccc2)cc1OC,-48.1
Cc1nc2nnc3ccc(C(=O)N(C)C)cc3c2n1-c1ccccc1,-2.9
CC(=O)c1ccc(N2CCCC(CO)(Cc3ccccc3F)C2)nc1 (centres undefined),9.5
O=C(CC1CC2(CCN(C(=O)c3ccccn3)CC2)Oc2ccccc21)NCC1CC1 (centres undefined),2.1
O=S(=O)(c1ccc(Cl)cc1)N1CCCC1c1nc(-c2ccccc2)no1 (centres undefined),-28.5
COC(=O)CCn1cc(CN2[C@@H]3CC[C@H]2CN(C)C(=O)C3)cn1,70.0
O=S(=O)(c1ccc(F)cc1)N1C[C@H]2[C@@H](c3ccccc31)[C@@H](CO)N2Cc1ccccc1Cl,-78.6*
c1cnc(NC2CC3(CCN(Cc4ccncc4)CC3)C2)nc1,4.7
COc1ccc(-c2cc(-c3ccccc3)c(C)c(-c3ccccc3)n2)cc1,-49.7
COc1ccc(S(=O)(=O)N(C)Cc2nc(-c3cccc(Cl)c3)oc2C)cc1,-98.9*
Cc1ccc2c(c1C)-n1cccc1C1(CCN(C(=O)CCC3CCCC3)CC1)N2,33.0
Cc1ccc(C)c(C(O)CN2CCN(c3nnc(C(F)(F)F)s3)CC2)c1 (centres undefined),32.9
Cc1cc(C)nc(Cn2nc(C3CCNCC3)n(Cc3ccccc3)c2=O)n1,-16.2
CCCCCCSc1nsc(NC(C)=O)n1,55.4
CC1N=C2c3ccccc3N=C(SCc3ccc(F)cc3)N2C1=O (centres undefined),-9.6
Clc1ccc(C2(c3ccc(-c4cn[nH]c4)cc3)CCNCC2)cc1,-72.2*
SMILES,Tg IFNy HTS
CO[C@H]1CN(C)C(=O)c2ccc(NC(=O)Nc3cc(F)ccc3F)cc2OC[C@@H](C)N(C(=O)c2ccccn2)C[C@@H]1C,-88.3*
COc1ccccc1CNC(=O)c1nc(-c2ccc(C)cc2)n2c1CCCCC2,-115.2*
Nc1[nH]c(=O)ncc1F,-79.1*!
COc1ccc(CN(C)C[C@@H]2OCCCC[C@H](C)Oc3ccc(NC(=O)C4CCCCC4)cc3C(=O)N([C@@H](C)CO)C[C@@H]2C)cc1,92.9
Cn1ccnc1-c1nc(NCCN2CCOCC2)ncc1-c1cccs1,4.6
COc1ccc(S(=O)(=O)N(C)C[C@H]2Oc3c(NC(=O)c4nc5ccccc5s4)cccc3C(=O)N([C@@H](C)CO)C[C@@H]2C)cc1,-78.3*
CS(=O)(=O)NC1CCN(C(=O)c2ccccc2C2CCNC2)CC1 (centres undefined),0.7
CCc1ccc(S(=O)(=O)N2CCCn3cnc(CN4CCCC4=O)c3C2)cc1,-20.7
COc1ccc(S(=O)(=O)Nc2ccc3c(c2)C(=O)N([C@H](C)CO)C[C@@H](C)[C@H](CN(C)Cc2ccc(C(F)(F)F)cc2)OCCCC[C@H](C)O3)cc1,-100.7*
COCC(=O)N1CCOCC2(CCN(Cc3nccn3C)C2)C1 (centres undefined),-2.9
Cc1cnn(Cc2nc(-c3ccc(NC(=O)c4cc(F)ccc4Cl)cc3)oc2C)c1,-88.9*
CN(CCCc1cnn(C)c1)C(=O)c1ccc2ccccc2n1,-26.2
O=C(CNCCS(=O)(=O)N1CCCC1)Nc1ccc(Cl)cc1F,7.0
Cc1ccc(OC(=O)c2c(-c3ccccc3)nnc3ccccc23)cc1,-105.6*
Cc1nc(CN2CCOCC3(CNCCO3)C2)cs1 (centres undefined),-89.8*
CN(C)Cc1ccc(C2CCCCN2C(=O)c2cn(-c3ccccc3)nn2)cc1 (centres undefined),-43.3
C[C@@H]1CN([C@@H](C)CO)C(=O)c2cccc(NC(=O)Nc3ccc(F)cc3)c2O[C@@H]1CN(C)S(=O)(=O)c1ccc(Cl)cc1,-17.1
c1ccc(Cn2cc(-c3cccc(CN4CCOCC4)c3)cn2)cc1,-7.1
CCn1c(C2CCN(C(=O)CSc3ccccc3C)CC2)nn(C)c1=O,-25.6
CC(C)C(=O)N1CC[C@H](OCc2ccncc2)[C@@H](Cc2ccccc2)C1,-63.5
Cc1ccc(-n2c(SCc3nc(-c4ccccc4C)oc3C)nc3c(=O)[nH]cnc32)cc1,108.7
Cc1cc(C(=O)N2CCCCC2)c2c(=O)n(CC(=O)c3c(C)n(C)c4ccccc34)c(=O)n(C)c2n1,7.0
COc1ccc(CNC(=O)Cn2c(=O)n(Cc3ccc(F)cc3)c(=O)c3ccccc32)cc1,-72.8*
Cc1cccc(CNC(=O)Cn2c(=O)ccc3cc(S(=O)(=O)N4CCC(C)CC4)ccc32)c1,-14.2
CCOc1cccc(C(=O)Nc2ccc(N3CCN(C(=O)c4ccco4)CC3)cc2)c1,-86.4*
SMILES,Tg IFNy HTS
COC(=O)CC(=O)CCn1nc(C)nc1C,-25.4
Cc1cc(N2CCCN(Cc3cn(C)nc3-c3ccccc3)CC2)ccn1,-23.2
Nc1ncn([C@@H]2O[C@H](CO)[C@@H](O)[C@H]2O)c(=O)n1,-40.6
c1cc2c(cc1-c1csc(-c3ccc4c(c3)OCCO4)n1)OCCO2,57.7
CCC(NC(=O)Cc1nnn(C(C)C)n1)c1ccc(OC)cc1 (centres undefined),12.1
CN(CC1CCCCO1)C(=O)c1cn[nH]c1-c1cccc(F)c1 (centres undefined),3.5
Cc1nc(OCC(=O)Nc2ccc(Cl)c(Cl)c2)c2ccccc2n1,0.8
Cc1cc(Cl)ccc1NC(=O)Cn1ncc2c(N3CCCCCC3)ncnc21,167.6
C[C@@H]1O[C@@H](O[C@@H]2[C@H](Oc3cc(O)c(C(=O)CCc4ccc(O)cc4)c(O)c3)O[C@H](CO)[C@@H](O)[C@@H]2O)[C@H](O)[C@H](O)[C@H]1O,3.9
CSc1nncc(-c2ccc(Cl)cc2)n1,-41.3
Cc1cccc(CN2CCN(Cc3ccc4occc4c3)CC2)c1,-8.1
C[C@H]1[C@H](OC(=O)CCC(=O)O)O[C@@H]2O[C@@]3(C)CC[C@H]4[C@H](C)CC[C@@H]1[C@@]24OO3,-79.9*
CC(C)C(=O)C1CC2(CO1)c1ccccc1CN2C(=O)c1ccccc1 (centres undefined),-3.0
COc1ccc2oc(=O)cc(CN(Cc3cccs3)C3CCCCC3)c2c1,11.4
O=C(NCCc1csc(-c2cccc(F)c2)n1)C(=O)Nc1ccccc1Cl,53.2
O=C(NCc1ccc(F)cc1F)c1cc(-c2cnc(N3CCCC3)nc2)cn1CC1CC1,-103.2*
CC(C)c1ccc(C(NC(=O)CCc2ccccc2)c2ccc3cccnc3c2O)cc1 (centres undefined),-102.0*
CC(C)c1nnc(NC(=O)C2CCCN(c3nc4ccccc4s3)C2)s1 (centres undefined),6.3
CCOc1cccc(C2c3[nH]c4ccccc4c3CCN2C(=O)COC)c1 (centres undefined),i
CN1CCN(c2ccc(F)cc2)CC1C(=O)O (centres undefined),54.8
COc1ccc(N(Cc2nc(-c3cccc(C)c3)oc2C)S(=O)(=O)c2ccc(C)cc2)cc1,-45.9
COCc1nc(C)c(CNC(=O)c2scc3c2CCCC3)s1,-46.6

# Assay outcomes: PubChem, Broad Institute
